Measurements from PubChem BioAssay AID1159580 (chemical genetic matrix, 2015).
“And” between values parts separate entries of the source, which are not always exact repeats. Equal values may be shown once. Screen size: about 5,500 compounds; about 2,000 (36%) were called active. Another 18% or so got no clear call; they are omitted. Rule as the data show it: active = normalized growth mostly below about 0.91 (no sharp cut-off); inconclusive = no clear call, values can overlap the other calls; inactive = mostly above about 0.92. Some of the results follow.

Test: chemical genetic growth profiling, strain panel (AID 1159580);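 also: tested at 20 µM; growth read once vehicle control cultures reached saturation at 30 °C; 1 = growth at the plate median or of vehicle wells; lower values mean less growth of the strain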
Settings: S. cerevisiae deletion strains, growth OD

Measured: normalized growth

Cc1cc(O)cc(O)c1C(=O)O
inactive: locus YAL021C, strain ccr4, active compounds read low 0.972 | locus YAL026C, strain drs2, active compounds read low 1.05 | locus YAL030W, strain snc1, active compounds read low 1.02 | locus YBL061C, strain skt5, active compounds read low 1.02 | locus YBR009C, strain hhf1, active compounds read low 1.01 | locus YBR021W, strain FUR4, active compounds read low 1.02 | locus YBR023C, strain chs3, active compounds read low 1.02 | locus YBR171W, strain sec66, active compounds read low 1.02 | locus YBR229C, strain ROT2, active compounds read low 1.02 | locus YBR231C, strain swc5, active compounds read low 1 | locus YBR279W, strain paf1, active compounds read low 1.02 | locus YCL011C, strain gbp2, active compounds read low 1.01 | locus YCL016C, strain dcc1, active compounds read low 0.984 | locus YCL029C, strain bik1, active compounds read low 1 | locus YCL061C, strain MRC1, active compounds read low 1.03 | locus YCL069W, strain vba3, active compounds read low 1.01 | locus YCR088W, strain abp1, active compounds read low 1.02 | locus YDL005C, strain med2, active compounds read low 1.03 | locus YDL035C, strain GPR1, active compounds read low 1.04 | locus YDL040C, strain nat1, active compounds read low 1.02 | locus YDL074C, strain BRE1, active compounds read low 1.03 | locus YDL101C, strain DUN1, active compounds read low 1 | locus YDL134C, strain PPH21, active compounds read low 1.04 | locus YDL185W, strain tfp1, active compounds read low 0.988 | locus YDL192W, strain arf1, active compounds read low 1.04 | locus YDR001C, strain nth1, active compounds read low 1.02 | locus YDR069C, strain doa4, active compounds read low 1.03 | locus YDR101C, strain arx1, active compounds read low 1.04 | locus YDR137W, strain rgp1, active compounds read low 1.03 | locus YDR159W, strain sac3, active compounds read low 1.06 | locus YDR162C, strain NBP2, active compounds read low 1.01 | locus YDR195W, strain ref2 0.986 | locus YDR297W, strain sur2, active compounds read low 1.02 | locus YDR318W, strain mcm21, active compounds read low 1.01 | locus YDR334W, strain swr1, active compounds read low 1.02 | locus YDR335W, strain msn5, active compounds read low 1.02 | locus YDR388W, active compounds read low 1 | locus YDR392W, strain spt3, active compounds read low 0.897 | locus YDR502C, strain sam2, active compounds read low 0.997 | locus YEL003W, strain gim4, active compounds read low 1.01 | locus YEL037C, strain rad23, active compounds read low 1.01 | locus YEL061C, strain CIN8 (second series), active compounds read low 1.01 | locus YEL061C, strain CIN8, active compounds read low 1.01 | locus YER015W, strain faa2, active compounds read low 1.01 | locus YER016W, strain bim1, active compounds read low 1.02 | locus YER110C, active compounds read low 0.982 | locus YER111C, strain swi4, active compounds read low 1.01 | locus YER155C, strain BEM2 (second series), active compounds read low 1.02 | locus YER155C, strain BEM2, active compounds read low 1 | locus YER167W, strain BCK2, active compounds read low 1.01 | locus YFR010W, strain ubp6, active compounds read low 1.02 | locus YGL078C, strain dbp3, active compounds read low 0.964 | locus YGL086W, strain mad1, active compounds read low 1.01 | locus YGL167C, strain pmr1, active compounds read low 1.02 | locus YGL173C, strain kem1, active compounds read low 1.04 | locus YGL227W, strain vid30, active compounds read low 1.01 | locus YGL240W, strain doc1, active compounds read low 1.02 | locus YGL248W, strain PDE1, active compounds read low 1.03 | locus YGL253W, strain hxk2, active compounds read low 1.05 | locus YGR078C, strain PAC10, active compounds read low 1.03 | locus YGR135W, strain pre9, active compounds read low 0.96 | locus YGR252W, strain gcn5, active compounds read low 1.06 | locus YHR013C, strain ard1, active compounds read low 1.02 | locus YHR027C, strain rpn1, active compounds read low 1.01 | locus YHR030C, strain SLT2, active compounds read low 1.1 | locus YHR079C, strain IRE1 (second series), active compounds read low 1 | locus YHR079C, strain IRE1, active compounds read low 1.08 | locus YHR094C, strain hxt1, active compounds read low 1.01 | locus YHR129C, strain ARP1, active compounds read low 1.02 | locus YHR142W, strain chs7, active compounds read low 1.01 | locus YHR200W, strain rpn10, active compounds read low 1 | locus YIL066C, strain RNR3, active compounds read low 1.03 | locus YIL073C, strain SPO22, active compounds read low 1 | locus YIL125W, strain kgd1, active compounds read low 0.993 | locus YIR030C, strain dcg1, active compounds read low 1.01 | locus YJL092W, strain hpr5, active compounds read low 1.02 | locus YJL095W, strain BCK1 (second series), active compounds read low 1.02 | locus YJL095W, strain BCK1, active compounds read low 1.04 and 1.07 | locus YJL115W, strain asf1, active compounds read low 1.02 | locus YJL129C, strain trk1, active compounds read low 1.03 | locus YJL134W, strain LCB3, active compounds read low 1.01 | locus YJL154C, strain vps35, active compounds read low 1.01 | locus YJL164C, strain tpk1, active compounds read low 0.997 | locus YJL166W, strain qcr8, active compounds read low 1.03 | locus YJL168C, strain set2, active compounds read low 1.02 | locus YJL187C, strain SWE1 (second series), active compounds read low 1.01 | locus YJL187C, strain SWE1, active compounds read low 1.02
